ELG1 DNA repair = qHTS screen for small molecules that inhibit ELG1-dependent DNA repair in human embryonic kidney (HEK293T) cells expressing luciferase-tagged ELG1; AID 504467, 2011; 330,000 tested, 2.3% active; Potency, µM (series often up to 46.1 µM), without a hit: top-dose activity change, negative = inhibition, most hits filed as inhibitors; HEK293T ELG1-luciferase reporter, luminescence, 16 h; DNA damage induced by 5-fluorouridine; note: potency is the fitted concentration of half-maximal effect; nearly all actives have a fitted effect of over 55% in size
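5-Fluorouridine DNA damage + compound/DMSO, 2,000 cells/well, 16 h, 37 °C/5% CO2. ONE-Glo, 30 min RT, luminescence. Readout = decrease in reporter signal.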
IL1B secr inh = qHTS for Inhibitors of Inflammasome Signaling: IL-1-beta AlphaLISA Primary Screen | AID 743279, 2014 | activity change, % at 57.5 µM | 360,000 tested, 4.7% active | THP-1 LPS/ATP IL-1B secretion, AlphaLISA, 16 h; stronger effect = lower value; in the data active = activity change below about -50%; inconclusive = mostly about -30% to -49%
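THP-1 cells pretreated 1 hr with compounds (up to 57.5 uM final), then stimulated with LPS (250 ng/mL final) plus ATP (1.25 mM final); secreted IL-1B measured by AlphaLISA after 16 hr, decreased signal indicating inhibition.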
DT40 TDP1 no CPT = qHTS for Inhibitors of human tyrosyl-DNA phosphodiesterase 1 (TDP1): qHTS in cells in absence of CPT; Potency, µM (top dose mostly 46.2 µM), without a hit: top-dose activity change, negative = growth inhibition, usual class: inhibitors; 420,000 tested, 15% active; AID 686978, 2013; DT40 Tdp1-/- hTDP1 cells, no CPT, ATP luminescence, 48 h; note: potency is the fitted concentration of half-maximal effect; nearly all actives have a fitted effect of over 55% in size
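DT40 Tdp1-/-;hTDP1 cells, no CPT (DMSO vehicle only), 400 cells/well; compounds pin-transferred; ≥48 hr, 37 °C; CellTiter-Glo 30 min RT dark, luminescence read.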
TDP1 cell CPT = qHTS for Inhibitors of human tyrosyl-DNA phosphodiesterase 1 (TDP1): qHTS in cells in presence of CPT. chicken DT40 Tdp1-/-;hTDP1 cells + 20 nM CPT, ATP luminescence, 48 h. Potency, µM (top dose mostly 46.2 µM), for inactives: top-dose activity change, negative = growth inhibition, most hits filed as inhibitors. 420,000 tested, 12% active. AID 686979, 2013; note: potency is the fitted concentration of half-maximal effect; nearly all actives have a fitted effect of over 55% in size
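Chicken DT40 Tdp1-/- cells complemented with human TDP1, 400 cells/well, exposed to compounds plus 20 nM camptothecin for at least 48 h at 37 C; viability read as ATP content by CellTiter-Glo luminescence.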
Gal4-VP16 FLuc = VP16 counterscreen qHTS for inhibitors of ROR gamma transcriptional activity | AID 2546, 2010 | Potency, µM (highest dose often 53.6 µM), inactives show at the highest dose activity, negative = inhibition, actives largely listed as inhibitors | Drosophila S2 Gal4-VP16 UAS-luciferase, luminescence, 20 h | 310,000 tested, 3.5% active;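 note: Gal4-VP16 expression switched on by copper sulfate through the metallothionein promoter; potency is the fitted concentration of half-maximal effect; nearly all actives have a fitted effect of over 50% in size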
RORgamma inh = qHTS for inhibitors of ROR gamma transcriptional activity | Nuclear receptor ROR-gamma (Mus musculus), P51450 | Drosophila S2 Gal4-RORgamma UAS-luciferase reporter, 20 h | Potency, µM (highest dose often 53.6 µM), without a hit: at the top dose activity change, negative = inhibition, actives largely listed as inhibitors | 310,000 tested, 5.4% active | AID 2551, 2010; note: potency is the fitted concentration of half-maximal effect; nearly all actives have a fitted effect of over 60% in size
Target sequence (P51450 whole entry, looked up, the tested form may be a part): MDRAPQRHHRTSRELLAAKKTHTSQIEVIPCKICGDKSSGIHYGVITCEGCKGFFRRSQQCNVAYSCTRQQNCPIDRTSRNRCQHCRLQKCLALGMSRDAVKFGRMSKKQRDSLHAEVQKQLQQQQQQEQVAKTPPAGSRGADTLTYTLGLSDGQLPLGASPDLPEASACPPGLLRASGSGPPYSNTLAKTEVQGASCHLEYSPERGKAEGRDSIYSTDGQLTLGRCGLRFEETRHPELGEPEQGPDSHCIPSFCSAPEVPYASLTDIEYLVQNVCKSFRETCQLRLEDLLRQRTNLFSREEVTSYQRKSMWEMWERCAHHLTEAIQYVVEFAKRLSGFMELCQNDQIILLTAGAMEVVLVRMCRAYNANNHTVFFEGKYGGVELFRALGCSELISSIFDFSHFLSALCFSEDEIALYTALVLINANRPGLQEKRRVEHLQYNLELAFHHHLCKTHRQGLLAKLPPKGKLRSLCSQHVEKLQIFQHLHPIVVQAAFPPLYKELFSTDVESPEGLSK
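Stably transfected Drosophila Schneider cells are the test system, with ROR gamma fused to Gal4 and luciferase under UAS control; luminescence is read after 20 hr of 700 uM copper sulfate induction at ambient temperature.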
Starred values were filed as active, the others as inactive; ? = inconclusive; . = no result given; ! = repeats disagree; [ ] = another dose, or the depositor's remark. Shown are actives, neighbours in structure and some others; about 21% of the full set was active somewhere. Unless noted, calls come from the whole dose curve; as a rule, active = well fitted curve in the direction sought with a large enough effect; inconclusive = small, poorly fitted or top-dose-only effect, or another doubt; inactive = no such curve, though single readings can be large; an effect the other way counts as inactive or inconclusive. % is set by controls: 0 for no effect and ±100 for the full control effect.

SMILES	ELG1 DNA repair	IL1B secr inh	DT40 TDP1 no CPT	TDP1 cell CPT	Gal4-VP16 FLuc	RORgamma inh
Cc1ccc(-n2nc(C)c3c2NC(=O)CSC3c2ccc(O)cc2)cc1Cl (stereo unspecified)	.	.	?	-26%	.	.
C=C1C2CC[C@@]3(C)C(c4ccoc4)OC(=O)C[C@@]13OC1CC(=O)C(C)(C)C(C(OC(C)=O)C(=O)OC)[C@@]12C (stereo partly specified)	.	.	-14%	?	7%	?
COc1ccc(Br)cc1C1SCC(=O)Nc2c1c(C)nn2-c1ccccc1C (stereo unspecified)	.	.	18µM*	?	.	.
C=CCc1c(C)nc(C)nc1N/N=C/c1ccc(N(C)C)cc1	?	20	21µM*	4.6µM*	?	4.5µM*
Cc1ccc(/C=N/n2c(-c3ccccc3)csc2=S)cc1	.	.	?	15µM*	.	.
CCOC(=O)C(NC(=O)CCl)(Nc1ccc(C(O)(C(=O)OCC)C(F)(F)F)cc1)C(F)(F)F (stereo unspecified)	-6%	-89*	?	?	-9%	-9%
CCCOC(=O)C1=C(C)CS[C@@H]2[C@H](NC(=O)COc3ccccc3)C(=O)N12	.	.	?	20µM*	.	.
CCC1(C)CC(C(N)=S)CCO1 (stereo unspecified)	-2%	-8	21µM*	18µM*	-1%	-4%
CCC(=O)O[C@H]1[C@@H](N2CCCCC2)C[C@H]2[C@@H]3CC[C@H]4C[C@H](OC(C)=O)[C@@H](N5CCCCC5)C[C@]4(C)[C@H]3CC[C@@]21C	.	.	6.7µM*	7.5µM*	.	.
CC(C)CCC(=O)O[C@H]1CC[C@H]2[C@@H]3CCC4=CC(=O)CC[C@]4(C)[C@H]3CC[C@]12C	.	.	0%	-6%	.	.
CCCN1CCO[C@@H]2c3cc(O)ccc3OC[C@@H]21	.	.	-4%	6%	8%	8%
CN1CC[C@@]2(CCCN(C(=O)c3ccncc3)C2)C1	.	.	-15%	-6%	-3%	-4%
CC(=O)OCC(=O)C1CCC2C3CC=C4CC(O)CC[C@@]4(C)C3CC[C@]12C (stereo partly specified)	.	.	-1%	2%	-10%	-19%
CCC(=O)N1CC(=O)Nc2ccc(C)cc2C1c1ccc(F)cc1 (stereo unspecified)	.	.	9.2µM*	3.7µM*	.	.
CCCCNC(=O)c1cc(-c2cccnc2)nc2ccc(S(=O)(=O)NCCCC)cc12	.	.	?	21µM*	.	.
CCCCCCCCN1C(=O)[C@H](CC(=O)N2CCCCC2)C[C@@]2(C(=O)OCC)CCCC=C12	.	?	5.8µM*	7.3µM*	.	.
Cc1cc(OCC(=O)NCC(O)c2ccccc2)c2c3c(c(=O)oc2c1)CCCC3 (stereo unspecified)	-13%	-19	18µM*	?	-5%	41%
Cc1ccc(-c2cc(-c3ccccc3)cc(-c3ccccc3)[n+]2-c2ccccc2C(=O)O)cc1	0%	-2	9.2µM*	9.2µM*	.	.
O=C1CN=C(c2ccc[nH]2)c2cc(Cl)ccc2N1	8.2µM*	5	0.033µM*	0.16µM*	1%	-25%
COc1ccc(-n2nnnc2C(c2ccccc2)N2CCC3(CC2)C(=O)NCN3c2ccccc2)cc1 (stereo unspecified)	.	-59*	?	?	.	.
N=C1c2ccccc2CN1c1ncccn1	-16%	-16	-22%	0%	-9%	-8%
Cc1cnc[nH]1	13%	-23	?	2%	9%	2%
CCOC(=O)CNC(=O)CNC(=O)C(Cc1ccc(N(CCCl)CCCl)cc1)NC(C)=O (stereo unspecified)	18%	?	1.6µM*	1.3µM*	-7%	-2%
CCC1(c2ccccc2)C(=O)NC(=O)N(C(=O)c2ccccc2)C1=O (stereo unspecified)	.	.	-21%	-19%	11%	2%
O=C(O)c1cc[c]([Hg][Cl])cc1	16%	-101*	0.92µM*	0.65µM*	.	.
SMILES	ELG1 DNA repair	IL1B secr inh	DT40 TDP1 no CPT	TDP1 cell CPT	Gal4-VP16 FLuc	RORgamma inh
N#Cc1ccc(NC(=O)CN2C(=O)NC3(CCCC3)C2=O)cc1Cl	?	-2	?	-3%	-1%	-1%
COc1ccc(S(=O)(=O)N2c3ccc(F)cc3CCC2C)cc1 (stereo unspecified)	.	53	0.58µM*	0.92µM*	.	.
C[C@@H]1CN([C@@H](C)CO)C(=O)CCCn2nncc2CO[C@@H]1CN(C)C(=O)Oc1cccc2ccccc12	.	6	0.58µM*	0.52µM*	.	.
Cc1ccc(-c2cc(C(F)F)n3ncc(C(=O)N4CCC5(CC4)OCCO5)c3n2)cc1	18µM*	0	?	?	1%	24%
CCOC(=O)c1ccc(N=C(C)c2c(O)[nH]c(=O)[nH]c2=O)cc1	?	4	3%	6%	1%	18%
Cc1ccc(NC(=O)N(C)C)cc1Cl	.	.	.	.	-1%	0%
COC(=O)C1=C(c2ccc(S(C)(=O)=O)cc2)C[C@@H]2CC[C@H]1N2C(=O)NCc1ccc(F)cc1	.	41	-14%	0%	.	.
N#CC1C(C#N)C2CCC1C1C2N1c1ccccc1 (stereo unspecified)	.	1	-4%	-10%	.	.
c1cncc(CNCCc2ccc3c(c2)OCO3)c1	6%	-6	-9%	4%	.	.
O=C1CCCC2[C@@H]3CCCN4CCC[C@@H](CN12)C34 (stereo partly specified)	.	.	3%	-3%	-15%	-14%
Nc1ncnc2c1nc(Sc1ccc(Cl)cc1)n2[C@@H]1O[C@@H]2COP(O)(=S)O[C@H]2[C@H]1O (stereo partly specified)	.	.	.	.	-9%	11%
CC(=O)c1cn(Cc2ccccc2F)c2ccccc12	?	-4	4.6µM*	8.2µM*	7.1µM*	28%

Compound activity from PubChem BioAssay.
